TPT1 inh: blocks Candida albicans tRNA 2'-phosphotransferase; 0.81% of 300,000 active; inhibition, % at 5 µM; recombinant caTPT1, FP RNA substrate dephosphorylation; AID 1962;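 active = inhibition above the mean of all tested compounds plus 3 SD, set per screening campaign, cut at about 24% in these data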;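 also: plate controls were DMSO alone for no effect and ferristatin control at 100 nM for full effect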
HNF4A DNA FP: change in binding of human HNF4 alpha to DNA; P41235; HNF4a-FITC DNA binding, fluorescence polarization, 1 h; activity change, % at 10 µM; 0.3% of 360,000 active; in the data active = activity change above about 30%, passing the limit was not always enough
IDE cell activ: IDE (human) activation, cell-based; P14735; HEK cells, FAbeta-B cleavage, fluorescence polarization; 0% vehicle, 100% cell-free pure enzyme wells; activation, % at 5.96 µM; 0.073% of 340,000 active;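 active = activation above the mean of all tested compounds plus 3 SD, set per screening campaign, cut at about 17% in these data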
Target sequence (P14735 whole entry, looked up): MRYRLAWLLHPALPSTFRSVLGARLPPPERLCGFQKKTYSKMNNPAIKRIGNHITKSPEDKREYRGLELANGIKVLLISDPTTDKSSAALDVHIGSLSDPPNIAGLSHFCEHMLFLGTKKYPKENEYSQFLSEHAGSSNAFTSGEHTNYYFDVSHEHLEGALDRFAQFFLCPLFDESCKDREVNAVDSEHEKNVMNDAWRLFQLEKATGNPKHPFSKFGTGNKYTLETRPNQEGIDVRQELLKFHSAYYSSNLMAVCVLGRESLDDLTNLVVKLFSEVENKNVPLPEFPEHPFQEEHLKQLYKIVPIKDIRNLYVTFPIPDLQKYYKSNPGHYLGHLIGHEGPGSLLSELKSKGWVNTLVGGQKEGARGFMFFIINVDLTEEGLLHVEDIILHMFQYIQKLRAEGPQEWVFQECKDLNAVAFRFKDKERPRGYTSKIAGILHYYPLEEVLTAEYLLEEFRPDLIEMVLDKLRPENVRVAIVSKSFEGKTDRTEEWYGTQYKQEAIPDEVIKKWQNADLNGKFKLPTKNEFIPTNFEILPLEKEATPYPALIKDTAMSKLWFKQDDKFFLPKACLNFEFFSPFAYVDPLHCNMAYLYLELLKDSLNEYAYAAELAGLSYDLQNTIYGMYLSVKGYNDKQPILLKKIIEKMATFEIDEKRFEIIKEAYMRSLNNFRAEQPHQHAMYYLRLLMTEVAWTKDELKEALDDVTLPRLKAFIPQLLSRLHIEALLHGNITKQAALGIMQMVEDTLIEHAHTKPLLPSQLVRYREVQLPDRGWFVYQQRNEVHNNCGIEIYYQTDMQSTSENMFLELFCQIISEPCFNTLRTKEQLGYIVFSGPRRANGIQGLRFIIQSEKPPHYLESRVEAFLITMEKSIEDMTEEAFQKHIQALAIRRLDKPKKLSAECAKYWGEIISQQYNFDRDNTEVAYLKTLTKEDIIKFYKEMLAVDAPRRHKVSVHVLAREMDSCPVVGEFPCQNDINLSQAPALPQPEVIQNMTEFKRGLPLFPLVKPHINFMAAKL
CRFBP-R2 agonist: agonists of human CRF-binding protein/CRF-R2 receptor complex; 0.46% of 350,000 active; HEK293 CRF-R2/CRF-BP, calcium dye fluorescence (FLIPR); percent of saturating CRF peptide response; activation, % at 13.2 µM;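 active = activation of at least 50%, plus an integration ratio under a set limit after plate pattern correction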;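 also: plate controls were neutral control wells without compound for no effect and CRF at EC100 for full effect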
IDE cell inh: cellular human IDE inhibition. P14735. HEK cells, FAbetaB cleavage, fluorescence polarization. inhibition, % at 5.59 µM. 0.41% of 320,000 active. AID 434962;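 active = percent inhibition above the average of all tested compounds plus 3 SD, set per screening campaign, cut at about 16% in these data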;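 also: IDE supplied by intact live HEK cells; FP after avidin binding of uncleaved biotin substrate so inhibition keeps polarization high; 0% = DMSO wells and 100% = 60 µM reference IDE inhibitor Ii1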
Starred values were filed as active, the others as inactive; . = no result given. A selection: hits, their analogues and other compounds. The true share with any hit is near 1.4%.

SMILES	TPT1 inh	HNF4A DNA FP	IDE cell activ	CRFBP-R2 agonist	IDE cell inh
Cc1ccc(C(=O)N2CCN(c3ccc(C(F)(F)F)cn3)CC2)o1	.	1.6	-16.2	-0.9	10.8
CN1CCN(Cc2c(O)ccc3cc(-c4ccccn4)c(=O)oc23)CC1	5.1	-2.0	4.9	63.2*	3.5
Cc1nnc2ccc(-c3ccc(NS(=O)(=O)c4ccc(F)cc4F)cc3)nn12	-2.6	2.4	4.6	0.3	-2.8
C#CCOCCOCCOCCNc1nc(N2CCN(C(=O)CCCCCCCCCCNC(=O)[C@H](CCCCN)n3cc(CCO)nn3)CC2)nc(N2CCN(C(=O)CCCCCCCCCCNC(=O)[C@H](CCCCN)n3cc(C[C@@H](C)CC)nn3)CC2)n1	2.0	.	.	145.9*	-4.2
COc1ccccc1CNC(=S)NCc1ccc(F)cc1	-0.7	5.2	5.8	0.0	-2.1
CCCCNc1c(-c2ccc(SC(C)CC)cc2)nc2cnccn12 (configuration not stated)	.	-7.7	19.6*	18.9	-3.5
O=c1[nH]c2ccccc2nc1/C=C/c1ccc(O)cc1	.	36.4*	-9.8	104.4*	.
S=c1[nH]cnc2sc(-c3ccccc3)cc12	-2.1	1.2	-17.1	2.6	19.0*
O=C(O)/C=C/c1ccc2ccccc2n1	1.3	-0.6	5.1	-0.7	0.1
Cc1ccccc1/C=C/c1cc[n+](C)cc1	-1.8	0.9	0.5	1.1	1.1
Cc1cc(C)nc(SCc2nnc(SCC(=O)Nc3nc(-c4ccccc4)cs3)n2C)n1	-2.9	-1.4	-4.1	3.2	3.7
COc1ccc(N2C(=O)[C@@H]3[C@H](C2=O)[C@H]2c4ccccc4C=CN2[C@@H]3C(=O)Nc2ccccc2)cc1	102.3*	100.9	-6.5	-0.5	3.6
CCOC(=O)c1sc(N/N=C/c2ccc(N(C)C)cc2)nc1C	0.6	3.2	2.9	2.9	-1.3
CCOC(=O)c1sc(-c2ccc(C(F)(F)F)cc2)nc1O	-20.0	-4.4	-3.7	57.9*	4.4
COCCNc1nc(-c2ccccc2CO)c2sc(-c3ccccc3)cc2n1	.	-0.4	.	.	.
N#Cc1c(-c2ccc(F)cc2)cc(-c2ccccc2)nc1SCC(=O)NCC(=O)O	-2.8	-1.3	-4.1	61.9*	3.5
CC(Oc1ccc(F)cc1)C(=O)Nc1cccc(S(=O)(=O)N(C)c2ccccc2)c1 (configuration not stated)	.	-2.9	.	2.0	.
COC(=O)/C=c1/s/c(=C(/C#N)C(=O)N2CCOCC2)n(-c2ccccc2)c1=O	-0.5	2.0	10.9	-1.2	-1.7
CCN(C(=O)CSc1nnc(-c2c[nH]c3ccccc23)o1)C1CCS(=O)(=O)C1 (configuration not stated)	-3.3	-4.3	-2.6	-0.2	-7.5
N#C/C(=C/c1ccc(N2CCCCC2)o1)C(=O)Nc1ccc2ccccc2c1	.	-83.7	-131.1	207.1*	.
COCC(=O)N1CCC(Oc2ccc(C(=O)N(C)C(C)c3ccon3)cc2)CC1 (configuration not stated)	1.2	3.0	3.9	0.4	0.8
Cc1nn(-c2ccc(N3CCCCC3)nn2)c(C)c1CCC(=O)Nc1cc(F)ccc1F	2.1	-2.4	-1.8	-3.4	3.4
COc1ccc2cc1Oc1ccc(cc1)CC1c3c(cc(OC)c4c3Oc3cc5c(cc3O4)CCNC5C2)CCN1C (configuration not stated)	-1.1	99.7*	7.4	2.5	4.1
O=C(O)c1c2c(nc3ccccc13)/C(=C/c1cccc([N+](=O)[O-])c1)CCC2	-5.2	1.4	0.9	-0.1	1.4
CCOC(=O)C1CCN(c2cc(=O)n(C3CCCCC3)c(=O)[nH]2)CC1	-4.1	39.9*	4.3	-3.1	4.8
SMILES	TPT1 inh	HNF4A DNA FP	IDE cell activ	CRFBP-R2 agonist	IDE cell inh
C/C(=N/Nc1ccc([N+](=O)[O-])cc1)c1c[nH]c2ccccc12	.	70.0*	3.0	39.0	.
CCCSc1nc2sc3c(c2c(=O)[nH]1)CCN(Cc1ccccc1)C3	81.8*	17.2	-20.5	43.9	13.9
CCCCCCCCCCCCCCCC[N+](C)(C)CCN(Cc1ccc(OC)cc1)c1ncccn1	-2.3	26.5	17.5*	28.2	-4.3
Cn1cc(/C=C2\SC(=S)N(NC(=O)c3cccc(Cl)c3)C2=O)c2ccccc21	.	-25.7	-20.6	36.2	.
CCCn1c(N)c(N(CCOC)C(=O)c2cc(C)cc(C)c2)c(=O)[nH]c1=O	1.8	34.6*	5.8	-1.4	6.8
COCCN(C)Cc1nc(C(c2ccccc2)c2ccccc2)no1	-4.3	4.7	-0.5	-0.9	-7.9
CS(=O)(=O)Nc1cccc(C2=NN(S(C)(=O)=O)C(c3ccc4c(c3)OCO4)C2)c1 (configuration not stated)	2.8	36.3*	0.5	-0.2	4.2
CCCN(CC(=O)Nc1ccccc1C)C(=O)c1ccc(=O)n(Cc2ccccc2)n1	-3.3	0.2	-2.1	-1.2	2.3
Cc1cc(C)c(S(=O)(=O)/N=C2/C=C(SCC(=O)O)C(=O)c3ccccc32)cc1C	.	37.6*	-7.4	1.1	.
COCCN1Cc2cccc(C(=O)Nc3cc(OC)ccc3OC)c2C1=O	0.5	-1.3	2.1	60.5*	-1.0
COc1cccc(C2C=C(c3ccc(OC)cc3OC)Nc3nnnn32)c1 (configuration not stated)	-22.9	-5.7	-0.8	81.4*	5.1
O=C(N/N=C/c1cc([N+](=O)[O-])cc(Br)c1O)C12CC3CCC(CC(C3)C1)C2	0.1	4.0	2.5	117.1*	-8.0
O=C(O)c1ccc2c3c(cccc13)C(=O)N(c1ccccc1)C2=O	6.6	-25.8	5.1	3.7	3.9
COc1ccc(CCNC(=O)c2cc3cc(Cl)ccc3nc2N)cc1OC	.	-3.0	.	.	.
Cc1c(C)c2ccc(O)c(CN3CCN(C)CC3)c2oc1=O	.	4.4	-0.9	0.5	.
COc1cc(NC(=O)c2ccccc2)ccc1NC(=O)c1cc2ccccc2o1	-1.2	0.4	-5.0	5.2	3.0
CCN(CC)S(=O)(=O)c1cc(C(=O)OC(C)C(=O)NCc2ccco2)ccc1C (configuration not stated)	.	1.2	-4.1	-1.4	1.9
COC(=O)c1sccc1-n1cccc1C(=O)C(=O)N1CCOCC1	1.2	39.7*	4.3	-1.4	-1.6
CC(C(=O)Nc1ccc2c(c1)OCCO2)c1ccc([N+](=O)[O-])cc1 (configuration not stated)	-2.3	-1.2	2.3	110.2*	6.1
O=C(/C=C/c1ccc([N+](=O)[O-])cc1)c1ccco1	-1.2	-1.7	0.1	3.0	0.5
CCCC1=NN2C(=N)/C(=C\c3cc(C)n(Cc4ccccc4)c3C)C(=O)N=C2S1	5.3	-0.9	-4.7	14.0	-0.2
Nc1ccc(S(=O)(=O)N2CCc3ccccc32)cc1	-0.1	84.9*	8.8	2.2	3.9
CC(=O)Nc1ccc(CN2CCCC(CO)(Cc3cccc(Cl)c3)C2)cc1 (configuration not stated)	0.9	3.0	4.3	55.5*	-2.4
CCN(c1ccccc1)S(=O)(=O)c1cc2c(cc1C)NC(=O)CO2	-5.1	-0.8	-7.6	-8.7	1.9
O=c1c(/C=N/Nc2ccccc2)c(Sc2nnnn2-c2ccccc2)nc2ccccn12	.	-6.7	-8.1	98.7*	.
CC(Oc1ccc(Cl)cc1)C(=O)Nc1ccccc1N1CCOCC1 (configuration not stated)	.	4.3	-1.4	52.9*	-0.1

Screens as filed in PubChem BioAssay.
